D2 ag-1 = HTS Assay for Allosteric Agonists of the Human D2 Dopamine Receptor: Primary Screen for Agonists; D(2) dopamine receptor (Homo sapiens), P14416; HEK293 T-REx D2 cells, calcium flux agonist mode; activation, % at 2 µM; actives 0.53% (n = 340,000);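 active means activation over 3 SD above normal in the single-dose calcium agonist read, cut at about 30% in these data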; further: 0% is about no effect
Target sequence (P14416 whole entry, looked up): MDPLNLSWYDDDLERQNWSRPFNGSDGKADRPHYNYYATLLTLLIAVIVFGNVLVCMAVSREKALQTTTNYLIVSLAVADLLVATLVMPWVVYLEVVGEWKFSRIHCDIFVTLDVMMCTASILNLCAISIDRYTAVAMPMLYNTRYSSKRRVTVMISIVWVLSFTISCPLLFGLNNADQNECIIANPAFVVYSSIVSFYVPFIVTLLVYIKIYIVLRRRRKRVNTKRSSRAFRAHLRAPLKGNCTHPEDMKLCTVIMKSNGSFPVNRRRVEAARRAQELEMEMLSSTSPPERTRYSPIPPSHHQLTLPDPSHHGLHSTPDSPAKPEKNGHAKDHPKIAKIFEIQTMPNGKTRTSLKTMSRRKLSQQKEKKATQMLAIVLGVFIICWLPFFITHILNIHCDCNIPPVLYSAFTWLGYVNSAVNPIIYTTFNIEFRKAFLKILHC
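Calcium-flux readout, 1 cycle/sec over 180 s following compound pin transfer, in inducible HEK293 Trex D2 cells (force-coupled); dopamine controls included. Positive calcium responses during this window marked compounds as potential agonists.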
D2 antag = HTS Assay for Allosteric Antagonists of the Human D2 Dopamine Receptor: Primary Screen for Antagonists; actives 2% (n = 340,000); D(2) dopamine receptor (Homo sapiens), P14416; HEK293 TREx D2 cells, calcium flux, dopamine EC80; AID 485344, 2010; inhibition, % at 10 µM; in the data active means inhibition above about 30%; inactive means below that, where a call was filed; further: 0% is about no effect
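Tetracycline-induced HEK293 T-REx cells expressing D2 force-coupled to calcium signalling were dye-loaded, exposed to compound for 180 s, then challenged with an EC80 of dopamine; calcium flux was followed kinetically for a further 180 s.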
D2 PAM-1 = HTS Assay for Positive Allosteric Modulators of the Human D2 Dopamine Receptor: Primary Screen for Potentiators; D(2) dopamine receptor (Homo sapiens), P14416; HEK293 T-REx D2, calcium flux, EC20 dopamine potentiation; potentiation, % at 10 µM; actives 0.34% (n = 340,000); AID 485347, 2010;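 active means potentiation over 3 SD above the plate norm, cut at about 30% in these data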; further: 0% is about no effect
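Calcium flux readout, no-wash dye, 1 read/s. Inducible HEK293 Trex D2 line, overnight 30 C. Compound alone 180 s (agonist flags), then EC20 dopamine, another 180 s to score potentiation.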
D2 PAM-2 = Beta-Arrestin HTS for Positive Allosteric Modulators of the Human D2 Dopamine Receptor: Potentiators; potentiation, % (concentration not given with the values); D(2) dopamine receptor (Homo sapiens), P14416; actives 0.23% (n = 360,000); DiscoveRx D2 beta-arrestin cells, luminescence, 90 min; 100% = 57 uM dopamine signal; AID 624464, 2012; in the data active means potentiation above about 50%; inconclusive means mostly about 30% to 49%
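D2 cells co-treated with compound plus 50 nM dopamine (EC20) for 90 min at 37 deg C to detect potentiation. Beta-arrestin recruitment was read as enzyme-fragment luminescence after 1 h at ambient temperature. Full response was set by 57 uM dopamine.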
D2 ag-2 = Beta-Arrestin HTS for Positive Allosteric Modulators of the Human D2 Dopamine Receptor: Agonists. D(2) dopamine receptor (Homo sapiens), P14416. DiscoveRx PathHunter D2 beta-arrestin, luminescence, 90 min; 100% = 57 uM dopamine signal. activation, % (concentration not given with the values). actives 0.084% (n = 360,000); in the data active means activation above about 40%; inconclusive means between about 15% and that limit
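Agonist mode: compounds alone added to overnight-plated D2 PathHunter cells for 90 min at 37 C, with 57 uM final dopamine (EC100) defining full response. Beta-arrestin recruitment detected by chemiluminescent reagent, read after 1 h at ambient temperature.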
* = called active by the depositor; ? = inconclusive; nt = not tested or not shown; ! = a repeat was not active. A selection: hits, their analogues and other compounds. The true share with any hit is near 2.4%.

SMILES	D2 ag-1	D2 antag	D2 PAM-1	D2 PAM-2	D2 ag-2
COc1cc(N=c2ssnc2Cl)cc(OC)c1	-2	10	35*	-12	-8
N=C1/C(=C\c2coc3ccccc3c2=O)C(=O)N=C2SC(c3ccncc3)=NN12	59*	17	-8	2	5
Cc1ccc(S(=O)(=O)NC(=O)NC(C)c2ccc(F)cc2)cc1 (stereo unspecified)	-1	-9	10	-1	-1
O=C(Nc1c(C(=O)N2CCOCC2)cnn1-c1ccccc1)c1ccc([N+](=O)[O-])cc1	0	-6	2	-9	7
CCCCS(=O)(=O)CC(COc1ccccc1)OC(=O)c1ccccc1 (stereo unspecified)	1	35*	1	-6	-3
CC(=O)c1ccc(OCC(O)CN(C)CCOc2ccc(Br)cc2)cc1 (stereo unspecified)	3	44*	-26	-9	2
Oc1ccc(C[C@H]2CNC(=S)N2C[C@H]2CCCN2C[C@H](Cc2ccccc2)N2C[C@H](Cc3ccc(O)cc3)N(CCc3ccccc3)C2=S)cc1	nt	nt	nt	-2	6
O=C(CSc1nnnn1Cc1ccccc1)NCC(=O)c1ccccc1	0	-18	-4	-24	-1
CC(C)c1cccc(OCCN2CCCC2)c1	1	71*	-23	-23	6
CCc1noc(C)c1C(=O)NNC(=O)c1nn(C)c(=O)c2ccccc12	0	57*	-6	-1	-3
CCCC(=O)Nc1ccc(Oc2ccc(NC(=O)CCC)cc2)cc1	0	-16	35*	12	0
COc1ccc(CCNC(=O)Cn2nnc(C(=O)Nc3ccc(Br)cc3)c2N)cc1OC	1	-43	56*	-2	13
O=C(c1ccc(Br)o1)N1CCC(Cc2ccccc2)CC1	-1	49*	8	-14	-4
CCC1(c2ccc(Cl)cc2)NC(=O)N(Cc2ccc(C(=O)OC)cc2)C1=O (stereo unspecified)	2	4	35*	7	1
COc1ccc(NC(=O)CS(=O)(=O)c2cn(CC(=O)N(C(C)C)C(C)C)c3ccccc23)c(OC)c1	-1	13	10	12	0
COc1ccc(-n2c(C)c(C(C)=O)c3cc(OC(C)=O)ccc32)cc1	0	-5	-3	7	1
CC(C)NC(=O)c1ccc(NC(=O)CC2SC(N3CCCC3)=NC2=O)cc1 (stereo unspecified)	1	-5	-3	0	4
Cc1ccccc1CN1CCN(CCCc2ccccc2)C(CCO)C1 (stereo unspecified)	1	38*	-22	-26	5
CN1CCc2c(n(CC(O)CN(CCO)CCO)c3ccccc23)C1=O (stereo unspecified)	-3	7	11	-8	-5
CCn1c(=O)c(CCC(=O)NCCN2CCOCC2)c(C)c2c(C)nn(-c3ccccc3)c21	-1	1	15	-10	0
Fc1ccc2c(c1)Sc1ccc(Cl)cc1CC2N1CCN(CCC2OCCO2)CC1 (stereo unspecified)	nt	nt	nt	-25	-8
Oc1ccc[n+](CCCCC[n+]2cccc(O)c2)c1	0	-11	-4	-12	-5
CCCCn1nnc(NC(=O)c2ccc(-c3ccccc3[N+](=O)[O-])o2)n1	-2	52*	-27	-7	-4
Cc1ccc(C(=O)NCN2CCN(c3ccccc3)CC2)cc1	2	-16	-36	-29	1
COc1ccccc1N1CCN(CCC(=O)Nc2ccc(F)cc2)CC1	5	66*	-23	-28	-5
SMILES	D2 ag-1	D2 antag	D2 PAM-1	D2 PAM-2	D2 ag-2
O=C(CCNS(=O)(=O)c1ccccc1C(F)(F)F)N1CCN(C(c2ccccc2)c2ccccc2)CC1	0	-15	0	-12	0
Cc1c(Nc2nc(-c3ccccc3)cs2)c(=O)n(-c2ccccc2)n1C	0	12	-3	-16	-1
O=C(Nc1ccccc1C(F)(F)F)N1CCC(N2CCCCC2)CC1	1	-2	9	-9	-4
Cn1c(=O)c2c(nc(NCCc3ccccc3)n2Cc2cccc(Br)c2)n(C)c1=O	0	nt	nt	nt	nt
CN(C)CCNC(=O)c1coc(=O)c(Br)c1	0	6	4	20	-3
CCc1ccc(-c2cc(C)no2)cc1S(=O)(=O)NCc1ccc(OC)cc1	0	nt	-4	nt	nt
CC(=O)Nc1cccc(C(=O)OCC(=O)c2ccccc2Cl)c1	2	41*	-2	5	-3
COc1ccc(Cl)cc1NC(=O)CSc1nnc(COc2ccccc2)n1N	-1	54*	-19	-44	-5
Nc1nc(Nc2ccccc2)sc1C(=O)c1ccccc1	12	-8	5	-7	0
Cc1ccc2[nH]c3c(N4CCN(Cc5ccccc5)CC4)ncnc3c2c1	1	39*	-18	-20	5
C[N+](C)(CCOc1ccccc1)Cc1ccccc1 (tested in a mixture with another compound)	0	29	-6	74*	?
COc1ccc(C(=O)NCC(=O)N/N=C/c2c(C)[nH]c3ccccc23)cc1	-1	53*	-4	-27	1
S=C(Nc1ccc(Cl)cc1)c1nc2ccccc2s1	0	-7	2	-18	-3
COc1ccc(C(=O)CCN2CCN(c3ccc(OC)cc3)CC2)cc1	1	31*	-15	-17	0
Cc1cccc(CNC(=O)C2CCC(=O)N(C3CC3)C2)c1 (stereo unspecified)	0	0	52*	-4	-1
COC(=O)c1ccsc1NC(=O)CSc1nnnn1-c1ccccc1SC	0	-1	37*	-4	1
COc1ccccc1/C=N\Nc1cn[nH]c(=O)c1Cl	-2	30*	0	-3	0
CN(CC(=O)Nc1cccc(F)c1)C(=O)c1cc([N+](=O)[O-])ccc1N1CCCCC1	-1	42*	0	-26	-5
C=CCNCCCCOc1ccccc1-c1ccccc1	0	49*	-22	-17	-2
COc1ccc(-c2onc(C)c2C)cc1S(=O)(=O)Nc1cccc(C#N)c1	nt	nt	-14	nt	nt
N#Cc1ccccc1OCCCN1CCC(Cc2ccccc2)CC1	0	85*	-27	-7	0
CCNS(=O)(=O)c1ccc(NC(=S)N2CCc3ccccc32)cc1	0	0	-7	-30	-4
Cc1ccc(-c2cc(C(=O)O)c3cc(Br)ccc3n2)s1	-1	31*!	-10	22	-2

High-throughput results (PubChem BioAssay)
